TRPML1 inh = inhibitors of human TRPML1 channel; activity change, negative = inhibition, % (test concentration not listed); TRPML1-inducible cells, Ca2+ dye fluorescence, FDSS; stronger effect = lower value; inhibition of EC80 agonist-evoked calcium signal; Q9GZU1; 390,000 tested, 0.02% active; in the data active = activity change below about -50%; inconclusive = between about -30% and that limit;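 also: stimulus is agonist 54-4 at its EC80 concentration; % is scaled to controls: 0 for no effect and ±100 for the full control effect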
Target sequence (Q9GZU1 whole entry, looked up): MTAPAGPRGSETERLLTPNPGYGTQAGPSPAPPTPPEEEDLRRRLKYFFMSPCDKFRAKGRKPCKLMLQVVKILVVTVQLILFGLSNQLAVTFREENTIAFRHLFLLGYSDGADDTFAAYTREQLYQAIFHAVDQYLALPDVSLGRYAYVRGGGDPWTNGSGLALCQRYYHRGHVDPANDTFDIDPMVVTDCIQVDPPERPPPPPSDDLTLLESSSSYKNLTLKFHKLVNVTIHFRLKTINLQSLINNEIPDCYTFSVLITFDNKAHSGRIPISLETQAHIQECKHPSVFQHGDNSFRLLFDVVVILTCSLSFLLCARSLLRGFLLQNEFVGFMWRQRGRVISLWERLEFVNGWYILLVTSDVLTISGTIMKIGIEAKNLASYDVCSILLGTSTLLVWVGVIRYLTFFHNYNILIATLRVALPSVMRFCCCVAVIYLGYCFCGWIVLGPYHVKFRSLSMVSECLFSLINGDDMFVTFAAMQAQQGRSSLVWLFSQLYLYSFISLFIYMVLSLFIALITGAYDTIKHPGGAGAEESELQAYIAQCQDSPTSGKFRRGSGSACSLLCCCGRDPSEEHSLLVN
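Tet-induced TRPML1-DL cells loaded with Ca8 no-wash calcium dye were read kinetically on FDSS. Compound addition was followed by EC80 agonist 54-4 (4 uM final); inhibition was read over 110 s.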
TRPV1 ag = activates the human vanilloid receptor TRPV1. activation, % at 8.33 µM. TRPV1-expressing cells, Fluo-8 calcium influx, agonist mode. 320,000 tested, 0.19% active. AID 540275. Q8NER1; in the data active = activation above about 80%; inconclusive = between about 30% and that limit; also: 0% is about no effect
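Fluo-8 calcium influx in TRPV1-expressing cells, kinetic read (ex 480/em 520 nm). Compound added and read 3 min for agonist activity, followed by capsaicin at EC20 final and 2 min further read for enhancement.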
TRPML1 agonist = human mucolipin-1 channel agonism; TRPML1-expressing cells, Ca2+ dye fluorescence, FDSS; AID 624414; 410,000 tested, 0.12% active; activation, % (no concentration beside the values); Q9GZU1; in the data active = activation above about 50%; inconclusive = mostly about 30% to 49%; also: 0% is about no effect
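Tetracycline-induced TRPML1-DL cells are seeded and incubated overnight before loading with a no-wash Ca2+ dye and quencher. Agonist activity is taken from the 110 s fluorescence read following compound pin-transfer on an FDSS, before EC80 54-4 challenge.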
A-T KAP1 phos = potential ataxia-telangiectasia treatments restoring KAP-1 phosphorylation | Potency, µM (highest dose often 57.5 µM), without a hit: top-dose activation, most hits filed as activators | AID 485349 | 320,000 tested, 0.19% active | F2112 A-T fibroblasts, KAP-1 phosphorylation AlphaLISA; neocarzinostatin DNA damage 30 min before lysis; active = well fitted activation curve with a large enough effect; inconclusive = small, poorly fitted or top-dose-only effect; inactive = no such curve, though single readings can be large or run the other way; also: potency is read from the fitted curve at half-maximal effect; % of control where 0% means no effect; nearly all actives have a fitted effect of over 45% in size
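ATM-like activity read as KAP-1 phosphorylation via AlphaLISA donor/acceptor antibody pairs after lysis and 6 hr at 25C. Cells were ATM-null patient fibroblasts (F2112, hTERT), dosed 60 min, then exposed to the DSB inducer NCS for 30 min.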
TRPV1 potentiator = potentiators of human vanilloid receptor 1 (TRPV1). Q8NER1. TRPV1-expressing cells, Fluo-8 calcium influx, capsaicin EC20 potentiation. potentiation, % at 8.33 µM. 320,000 tested, 0.02% active. AID 540277; in the data active = potentiation above about 80%; inconclusive = between about 30% and that limit; also: 0% is about no effect
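Fluo-8 calcium influx in TRPV1-expressing cells, kinetic read (ex 480/em 520 nm). Compound added and read 3 min for agonist activity, followed by capsaicin at EC20 final and 2 min further read for enhancement.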
* hit, by the source's call; ? = inconclusive; . = no result given. Sampled rows, rich in hits. Any-hit rate of the full collection: about 0.41%.

SMILES	TRPML1 inh	TRPV1 ag	TRPML1 agonist	A-T KAP1 phos	TRPV1 potentiator
Cc1cc2ccccc2c[n+]1CC(=O)c1ccc(F)cc1	.	.	0	.	.
O=C(NNC(=S)NC1CCCCC1)c1sc2ccccc2c1Cl	-29	?	4	2%	-9
COc1ccc(NC(=O)CCCSc2nc(-c3ccco3)cc(C(F)(F)F)n2)cc1OC	10	83*	1	-7%	-10
CCOC(=O)C1=C(C)N(c2ccc(OC)cc2)C(=O)/C1=C\c1ccc(O)c(OCC)c1	39	0	-1	13µM*	21
COCCCNc1c2c3c(cccc3[nH]c1=O)C(=O)c1ccccc1-2	-18	2	113*	13%	9
Cc1cc(C)cc(C(=O)Nn2cnnc2)c1	4	-4	0	-3%	82*
COc1ccc(-c2nc3n(c2C)CCC3)cc1	-5	4	0	25µM*	16
COC(=O)C1=C(C)N(Cc2ccccc2)C(=O)N[C@H]1c1ccccc1	2	-1	3	.	-4
Cn1c(=N)n(CC(=O)c2ccc(Cl)c(Cl)c2)c2ccccc21	3	22	1	28µM*	2
CC1(C)CN(c2ccc(Br)cc2Br)C1=O	0	5	1	3%	-4
O=[N+]([O-])c1ccc2c(c1)C=C/C2=C\c1ccc(C=S)cc1	.	.	-1	.	.
CCCCOc1ccc(C(=O)Nc2ccncc2)cc1	-7	93*	-1	-9%	-7
CCOC(=O)c1cnn(-c2ccc(C(=O)Nc3cccc(C(C)=O)c3)cc2)c1N	-8	.	0	.	.
COc1ccc(NCc2cc(=O)oc3cc(NC(C)=O)ccc23)cc1	18	-1	-1	2.5µM*	22
Oc1ccc(/C=N/Nc2cc(N3CCOCC3)nc(N3CCOCC3)n2)cc1O	34	?	-1	-2%	-4
Clc1ccc2nccnc2c1	.	.	0	.	.
CC(C)c1ccc(/C=C/C(=O)N2CCOCC2)cc1	-9	94*	0	1%	8
COc1cc2c(cc1OC)C(c1cc(-c3cc(Cl)ccc3Cl)oc1C)=NCC2	.	.	0	.	.
Cc1nn(C)c(C(=O)Nc2ccc(S(=O)(=O)NC34CC5CC(CC(C5)C3)C4)cc2)c1Br	8	2	-1	0%	81*
CCCn1c2c(c(=N)c3c1CCC3)CCC2	18	-3	0	2.5µM*	4
C#CCNC(=O)C1CCN(c2ccc(S(=O)(=O)N3CCOCC3)cc2Cl)CC1	9	82*	1	-5%	-11
O=C(C[n+]1c(Cl)cc(Cl)c2ccccc21)c1ccccc1	.	.	-1	.	.
CCOC(=O)[C@H]1[C@H]2COc3ccc(C)cc3[C@@H]2N2C(=O)c3cc(F)ccc3NC(=O)[C@@]12C	41	91*	0	9%	18
O=C(O)C#CC(=O)O	.	.	0	.	.
COc1ccc(C(=O)NNC(=S)NC(=O)C(C)(C)C)cc1	32	?	51*	14%	-14
SMILES	TRPML1 inh	TRPV1 ag	TRPML1 agonist	A-T KAP1 phos	TRPV1 potentiator
CC(OCC(O)CNCC1COc2ccccc2O1)c1ccc(Cl)cc1 (centres undefined)	2	7	0	1%	6
CC(=O)c1cccc(NC(=O)/C=C/c2ccc([N+](=O)[O-])s2)c1	-7	84*	0	0%	-18
Cc1ccc(S(=O)(=O)N2CCc3cc4c(cc3C2C)OCCCO4)cc1 (centres undefined)	28	15	4	2%	?
Cc1cc(NC(=O)COC(=O)c2ccccc2OCCOc2ccccc2)ccc1Br	.	.	-1	.	.
Cc1cc2nc3ccc(=[N+](C)C)cc-3sc2cc1N	-27	-8	0	16µM*	6
CCN1CCN(CC(=O)Nc2ccc(C(C)=O)cc2)CC1	-8	-5	0	4.5µM*	16
COc1cc(OC)c(OC)cc1/C=C/c1nccc2ccccc12	.	.	0	.	.
O=C(Nc1cccc(-c2ccc(F)cc2)c1)C1CCCN(C(=O)c2cscn2)C1 (centres undefined)	-13	1	-1	4%	-9
CC(C)(C)n1ncc2c(=O)n(Cc3ccc(F)c(F)c3F)cnc21	-16	.	2	.	.
Cc1cc(C)c(C#N)c(SCC(=O)CC(=O)OC(C)C)n1	-22	3	0	2%	1
O=C(NC1CCCC1)c1cnn2c1NC(=C1CC1)C=C2C(F)F	.	.	-1	.	.
O=C(C1CCCN(Cc2ccccc2F)C1)N1CCCCC1 (centres undefined)	-10	9	-1	3%	11
CCCOc1ccc(/C=C/C(=O)N2CCOCC2)cc1	52	89*	1	0%	-8
CCOC(=O)CCCC(=O)N1CCN(/[N+]([O-])=N/Oc2ccc([N+](=O)[O-])cc2[N+](=O)[O-])CC1	-10	.	2	.	.
CN(C)c1ccc(/C=C/c2ccnc3ccccc23)c(N)c1	.	.	13	.	.
Cc1ccc(N2C(=O)C(F)(F)C2c2ccccc2)cc1 (centres undefined)	-20	15	63*	4%	-3
CC1(C)CC(NCCN2CCN(C3=CC(=C(C#N)C#N)CC(C)(C)C3)CC2)=CC(=C(C#N)C#N)C1	17	9	1	-5%	7
CCCCNc1c(-c2ccc(SC3CCCCC3)cc2)nc2ccccn12	13	?	0	?	-6
O=C(Nc1nnc(C2CCCCC2)s1)c1ccc(Br)s1	6	80*	0	10%	-7
Cc1c(Cl)cccc1N1CC(C)(C)C1=O	-17	-3	52*	5%	10
Cn1c2ccccc2c2ncn(Cc3ccc(F)cc3)c(=O)c21	-15	80*	0	22%	-3
CCc1cccc2c(C(O)(c3c[nH]c4c(CC)cccc34)c3c[nH]c4c(CC)cccc34)c[nH]c12	.	.	0	.	.
CCC(=O)Nc1ccc(N2CCOCC2)c(S(=O)(=O)Nc2ccc(OC)cc2)c1	74	4	0	12%	-10
CN(C)c1ccc(C=C2c3ccccc3-c3ccccc32)cc1	.	.	0	.	.
C[N+]1(CC(=O)c2ccccc2)CCc2ccccc2C1 (centres undefined)	.	.	0	.	.
N#Cc1nc(-c2ccccc2)cc(-c2ccccc2)n1	.	.	1	.	.
O=C1Cc2ccccc2Sc2ccccc21	-1	6	3	3%	?
Clc1ccccc1Cn1nnc(-c2cccs2)n1	15	3	0	9%	-11
O=C(Nc1nnc(C(F)(F)F)s1)c1ccc(Br)s1	-1	9	0	2%	2
COc1ccc(NS(=O)(=O)c2cc(NC(=O)c3ccc(C)s3)ccc2N2CCOCC2)cc1	-14	88*	0	-1%	17
